# Screening data deposited in PubChem BioAssay by The Scripps Research Institute Molecular Screening Center.
# GSTO1 inh = inhibitors of recombinant GSTO1, primary screen, counter-screen for RBBP9 inhibitor project, biochemical, fluorescence polarization | inhibition, % at 5.96 µM | activity-based probe fluorescence polarization | Glutathione S-transferase omega-1 (Homo sapiens), P78417 | AID 1974, 2009 | hit rate 1.1% among 300,000;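 active = inhibition above the campaign mean inhibition plus 3 SD, cut at about 35% in these data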;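 also: 0% = GSTO1-1 with DMSO and 100% = wells lacking GSTO1-1 enzyme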
# PME-1 inh = PME-1 inhibitors via competitive probe labeling, primary screen, biochemical, fluorescence polarization, FP-Rh probe, HTS. recombinant PME-1. inhibition, % at 5.9 µM. hit rate 0.53% among 320,000;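 active = inhibition above the campaign mean of all compounds plus 3 SD, cut at about 26% in these data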;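 also: competitive labeling of PME-1 active site by serine hydrolase directed probe; 0% = PME-1 with DMSO and 100% = wells lacking PME-1 enzyme; inhibitors block probe labeling so polarization falls and inhibition rises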
# Target sequence (Q9Y570 whole entry, looked up): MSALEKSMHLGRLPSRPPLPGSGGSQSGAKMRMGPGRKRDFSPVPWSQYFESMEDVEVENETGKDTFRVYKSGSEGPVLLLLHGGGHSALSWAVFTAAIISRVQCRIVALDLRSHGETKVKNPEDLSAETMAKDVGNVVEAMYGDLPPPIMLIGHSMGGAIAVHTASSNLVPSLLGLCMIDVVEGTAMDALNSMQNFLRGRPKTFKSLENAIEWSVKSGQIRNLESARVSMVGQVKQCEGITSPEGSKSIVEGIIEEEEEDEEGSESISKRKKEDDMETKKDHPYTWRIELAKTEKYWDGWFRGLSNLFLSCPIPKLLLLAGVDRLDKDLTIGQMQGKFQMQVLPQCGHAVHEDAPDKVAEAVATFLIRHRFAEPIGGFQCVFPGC
# PAD4 FP inh = human PAD4 inhibitors, primary screen, biochemical, fluorescence polarization, 1536-well format; hit rate 0.41% among 330,000; inhibition, % at 6.36 µM; AID 485272, 2010; recombinant PAD4, RCA probe fluorescence polarization; Protein-arginine deiminase type-4 (Homo sapiens), Q9UM07;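 active = percent inhibition above a cutoff equal to the mean of all tested compounds plus 3 SD, cut at about 15% in these data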;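 also: 0% = PAD4 with RCA probe and DMSO and 100% = probe without PAD4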
# pPAFAH inh = pPAFAH enzyme inhibitors, primary screen, biochemical, fluorescence polarization, human. inhibition, % at 3.39 µM. recombinant pPAFAH, FP-rhodamine probe fluorescence polarization. Platelet-activating factor acetylhydrolase (Homo sapiens), Q13093. AID 463082, 2010. hit rate 1.5% among 330,000;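 active = inhibition above the mean inhibition across the screen plus 3 SD, cut at about 25% in these data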;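 also: inhibitors block binding of the rhodamine activity-based probe so polarization drops; 0% = enzyme with DMSO and 100% = wells lacking pPAFAH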
# Fam108B counter = mouse Fam108B serine hydrolase inhibitors, primary screen, counter-screen for RBBP9 inhibitor project, biochemical, fluorescence polarization | hit rate 0.33% among 300,000 | inhibition, % at 9.51 µM | recombinant Fam108B, FP-Rh probe fluorescence polarization | AID 1947, 2009;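 active = inhibition above the screen mean inhibition plus 3 SD, computed separately per campaign, cut at about 18% in these data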;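 also: inhibitors lower polarization as less probe binds the enzyme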
# Active calls of the source: *; · = no result given. Shown are actives, neighbours in structure and some others; about 2.3% of the full set was active somewhere.
SMILES,GSTO1 inh,PME-1 inh,PAD4 FP inh,pPAFAH inh,Fam108B counter
CN1CCN(c2ccc(NC(=O)c3ccc(-c4ccc(Br)cc4)o3)cc2)CC1,13,30*,-6,12,16
Cc1ccc(C(O)(C(=O)NNc2ccc3ccccc3n2)c2ccc(C)cc2)cc1,10,-3,0,2,-1
N#CC1=C(N)Oc2cc(N)ccc2C1c1ccc(F)cc1 (centres undefined),0,6,-2,11,4
Cc1ccc2nc(CSc3nc(C)cc(C)c3C#N)[nH]c2c1,-3,10,1,26*,7
CCN(CC)S(=O)(=O)c1ccc(N/N=C(\C)c2ccncc2)nc1,4,-2,1,-1,-2
N#CC1=C(S)N(c2ccccc2)C(c2ccc(-c3ccc(Cl)c(Cl)c3)o2)NC1=O (centres undefined),5,2,-8,34*,-3
CC(=O)N1CCN(c2ccc(NCc3ccccc3)cc2)CC1,18,3,15,32*,-3
O=C(Nc1nccs1)c1cncc(Br)c1,-2,-2,-5,1,-7
Cc1ccc(N=Nc2c(N)n(-c3ccccc3)[nH]c2=O)cc1,9,35*,2,9,2
O=C(Nc1ccc(S(=O)(=O)Nc2nccs2)cc1)c1nn(-c2ccccc2)ccc1=O,14,1,-3,25*,4
O=C(N/C=C/c1ccco1)Nc1cccc(Cl)c1,-9,-2,0,27*,0
CCOc1cc(NCc2ccccc2)c2ncn(C(C)C)c2c1,·,·,-8,22,·
N#CCc1ccc(NC(=O)CSc2nnc(C3CC3)n2C2CC2)cc1,·,1,-1,3,·
O=C(COC(=O)c1c[nH]c2ccccc12)NC1CCCCC1,·,-4,3,28*,·
Cn1c(=O)[nH]c(=O)c2c1[nH]c(=S)n2Cc1ccc(Cl)cc1,0,1,2,5,9
NC(=O)c1cc([N+](=O)[O-])c(Cl)cc1NCc1ccccn1,4,7,-2,5,0
Cc1ccc(C(=O)NCC(=O)OCN2C(=O)c3ccccc3C2=O)cc1C,·,3,0,1,·
Cc1ccc(C2C(C#N)=C(N)SC(N)=C2C#N)o1,-43,-61,-36,29*,-13
CN(C(=O)COC(=O)C(C)(C)Oc1ccc(Cl)cc1)c1c(N)n(Cc2ccccc2)c(=O)[nH]c1=O,-5,5,-2,29*,2
O=C(N/N=C\c1ccc(COc2ccc([N+](=O)[O-])cc2)o1)c1ccc(Cl)cc1,-21,-10,-1,-2,-5
O=C([O-])c1ccccc1-[n+]1c(-c2ccccc2)cc(-c2ccccc2)cc1-c1ccccc1,6,0,-6,4,7
Cc1ccc(SCc2[nH]nc3c2C(c2ccco2)C(C#N)=C(N)O3)cc1 (centres undefined),37*,6,-9,7,3
CC(=O)c1cccc(-c2csc(N3CCC(C(N)=O)CC3)n2)c1,·,·,3,-5,·
CCN(CC)c1cccc(OCC(=O)N(C)CCC#N)c1,-27,-24,45*,22,-28
COc1cc(C2Nc3cccc4cccc(c34)N2)ccc1O,31,27*,-5,5,11
CCOC(=O)/C(=N\Nc1ccccc1)P(=O)(c1ccccc1)c1ccccc1,-9,4,-2,6,3
O=C(NCc1cccnc1)c1cn(-c2ccccc2)nc1-c1ccccc1,-2,1,1,4,7
CCOc1ccc(C(=O)Nc2ccc3nc(N4CCN(CC)CC4)cc(C)c3c2)cc1,-19,-12,3,10,3
CCOC(=O)C1CCCN(C(=O)COc2ccc(C(=O)c3ccc(F)cc3)cc2)C1 (centres undefined),·,·,1,5,·
Cc1cc(NC(=O)c2c(-c3c(Cl)cccc3Cl)noc2C)n(C)n1,1,-1,-2,7,4
